Assay outcomes as filed in PubChem.
The list is not random: actives were taken first. Their share in the collection is about 28%.
CYP2C9 inh = blockers of cytochrome P450 2C9 activity – biochemical, luminescence, ADME assay, primary screen; P11712; CYP2C9 Supersomes, luciferin-H conversion; inhibition, % at 5 µM; 20% of 96,000 active;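 active = blocking of liver enzyme CYP2C9 beyond about 50% at 5 µM, limit read from the data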
CYP2C9 activ = human CYP2C9 activators, primary screen, biochemical, luminescence; Cytochrome P450 2C9 (Homo sapiens), P11712; recombinant CYP2C9, luciferin-H conversion; active compounds read high; factor 1 = untreated enzyme, 0 = blocked; activation factor at 5 µM; 1.4% of 96,000 active; AID 1024, 2008;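 active = activation factor of 2 or more for CYP2C9 at a 5 µM dose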;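 note: 0 = sulfaphenazole-blocked wells and 1 = vehicle-only wells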
CYP2C19 activ = human CYP2C19 activators, primary screen, biochemical, luminescence. Cytochrome P450 2C19 (Homo sapiens), P33261. recombinant CYP2C19, luciferin-H EGE luminescence; active compounds read high; 0 = fully inhibited enzyme, 1 = untreated enzyme. activation factor at 5 µM. 96,000 tested, under 10 active;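 active = activation factor of at least 2 at 5 µM in the primary screen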;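 note: 0 = wells with 2.5 mM tranylcypromine and 1 = vehicle-only wells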
PTK2B oligo ant = antagonists of Pyk2 self-association, primary screen, Q293 cells, FERM NanoBiT luminescence, HTS; active compounds read low; Protein-tyrosine kinase 2-beta (Homo sapiens), Q14289; z-score (the deposit names both 25 µM and 10 µM); 0.83% of 99,000 active;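 active = Z-score of -3 or lower, scaled per plate to the spread of control and sample wells; inactive = z-score above -3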;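 note: negative z-score means lost luminescence so less FERM oligomerization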
Target sequence (Q14289 whole entry, looked up): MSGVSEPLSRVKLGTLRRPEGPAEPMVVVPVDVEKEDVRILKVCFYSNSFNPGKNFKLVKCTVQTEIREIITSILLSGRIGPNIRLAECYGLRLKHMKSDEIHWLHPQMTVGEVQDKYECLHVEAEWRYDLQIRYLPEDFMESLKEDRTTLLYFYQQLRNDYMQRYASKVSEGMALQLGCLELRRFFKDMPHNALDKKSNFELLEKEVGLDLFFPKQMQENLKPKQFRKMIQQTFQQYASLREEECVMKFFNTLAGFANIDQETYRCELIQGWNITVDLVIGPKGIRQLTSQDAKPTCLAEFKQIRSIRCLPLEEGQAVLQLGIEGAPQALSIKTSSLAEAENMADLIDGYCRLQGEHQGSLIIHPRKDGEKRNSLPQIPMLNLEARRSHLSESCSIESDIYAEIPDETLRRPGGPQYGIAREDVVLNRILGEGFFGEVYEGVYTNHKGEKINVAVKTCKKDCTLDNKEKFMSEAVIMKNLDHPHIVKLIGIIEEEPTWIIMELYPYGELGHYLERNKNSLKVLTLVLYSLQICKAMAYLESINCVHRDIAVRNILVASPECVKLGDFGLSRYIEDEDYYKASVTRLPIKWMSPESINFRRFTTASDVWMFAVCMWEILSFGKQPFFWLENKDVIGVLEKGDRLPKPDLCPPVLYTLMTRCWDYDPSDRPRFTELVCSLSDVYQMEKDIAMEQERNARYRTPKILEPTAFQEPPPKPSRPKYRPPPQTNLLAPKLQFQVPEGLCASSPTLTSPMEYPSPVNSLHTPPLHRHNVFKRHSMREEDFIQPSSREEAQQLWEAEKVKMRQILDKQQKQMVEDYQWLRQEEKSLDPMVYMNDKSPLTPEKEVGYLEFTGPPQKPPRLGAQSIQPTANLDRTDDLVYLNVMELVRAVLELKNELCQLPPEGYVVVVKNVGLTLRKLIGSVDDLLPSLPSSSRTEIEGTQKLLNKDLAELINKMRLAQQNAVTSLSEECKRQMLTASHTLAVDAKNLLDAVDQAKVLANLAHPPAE
CYP2C19 inh = blockers of cytochrome P450 2C19 activity – biochemical, luminescence, ADME assay, primary screen | inhibition, % at 5 µM | AID 778, 2007 | CYP2C19 Supersomes, luciferin-H EGE luminescence, 30 min | P33261 | 21% of 96,000 active;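 active = CYP2C19 inhibition above a set limit at 5 µM in the primary screen, cut at about 50% in these data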;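 note: plate controls were negative control wells for no effect and 2.5 mM tranylcypromine positive control for full effect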
* marks the source's active call; other numbers are inactive results.

For Cc1c(NS(=O)(=O)c2ccc3[nH]c(=O)[nH]c3c2)c(=O)n(-c2ccccc2)n1C the results were CYP2C9 inh 0, CYP2C9 activ 1, CYP2C19 activ 1.1, PTK2B oligo ant 0.19 and CYP2C19 inh -13.
Screening Cc1nc2ccccc2c(=O)n1NC(=O)COc1ccccc1 returned CYP2C9 inh 47, CYP2C9 activ 0.5, CYP2C19 activ 0.9, PTK2B oligo ant -0.02 and CYP2C19 inh 6.
CC1CCCCN1C(=O)Cc1ccc(F)cc1 (stereo not drawn) was read as CYP2C9 inh 22, CYP2C9 activ 0.8, CYP2C19 activ 0.3, PTK2B oligo ant 0.45 and CYP2C19 inh 75*.
`Cc1occc1C(=O)N1CCN(c2ccc(Cl)c(Cl)c2)CC1` gave CYP2C9 inh 83*, CYP2C9 activ 0.2, CYP2C19 activ 0, PTK2B oligo ant -0.61 and CYP2C19 inh 98*.
Screening CSc1nc(-c2ccccc2)nc(N)c1C(C)=O returned CYP2C9 inh 63*, CYP2C9 activ 0.4, CYP2C19 activ 0.6 and CYP2C19 inh 38.
`CC1CCN(C(=O)CN(C2CCCCC2)S(C)(=O)=O)CC1` gave CYP2C9 inh -8, CYP2C9 activ 1.1, CYP2C19 activ 0.9, PTK2B oligo ant -0.75 and CYP2C19 inh 7.
Screening CCS(=O)(=O)NCCc1csc(-c2cccnc2)n1 returned CYP2C9 inh 37, CYP2C9 activ 0.6, CYP2C19 activ 0.6 and CYP2C19 inh 36.
Screening CC1=NOC(=O)/C1=C\c1ccc(-c2cc(Cl)ccc2Cl)o1 returned CYP2C9 inh 4, CYP2C9 activ 1, CYP2C19 activ 0.4, PTK2B oligo ant 0.98 and CYP2C19 inh 60*.
Screening COc1ccc(C(=O)Oc2ccc3c(c2)OCO3)cc1OC returned CYP2C9 inh 3, CYP2C9 activ 1, CYP2C19 activ 1, PTK2B oligo ant -0.61 and CYP2C19 inh -1.
For CCOCC(=O)N1CCN(c2ccc(F)cc2)CC1 the results were CYP2C9 inh 3, CYP2C9 activ 1, CYP2C19 activ 0.8, PTK2B oligo ant -0.9 and CYP2C19 inh 19.
For CC1(C)C(=O)Nc2ccccc2N1C(=O)COC(=O)C1CCCCC1 the results were CYP2C9 inh 61*, CYP2C9 activ 0.4, CYP2C19 activ 0.4, PTK2B oligo ant 0.85 and CYP2C19 inh 62*.
Cc1ccc(C)n1NC(=O)c1cccc(Cl)c1 was read as CYP2C9 inh -3, CYP2C9 activ 1, CYP2C19 activ 0.9, PTK2B oligo ant -0.82 and CYP2C19 inh 12.
`Fc1cccc(Cl)c1Cn1nnc2c(N3CCC4(CC3)OCCO4)ncnc21` gave CYP2C9 inh 9, CYP2C9 activ 0.9, CYP2C19 activ 1, PTK2B oligo ant -2.1 and CYP2C19 inh 1.
Cc1ccc(S(=O)(=O)N(C)CC(=O)Nc2cccc3c2CCCC3)cc1 was read as CYP2C9 inh -4, CYP2C9 activ 1, CYP2C19 activ 0.6, PTK2B oligo ant -0.23 and CYP2C19 inh 44.
CC1=C(C(=O)Nc2ccccc2C)C(c2ccc(C)o2)N2C(=O)CSC2=N1 (stereo not drawn) was read as CYP2C9 inh 6, CYP2C9 activ 0.9, CYP2C19 activ 0.9, PTK2B oligo ant 1.7 and CYP2C19 inh 10.
CCCCn1c(C)cc(C)c(S(=O)(=O)c2ccccc2C)c1=O was read as CYP2C9 inh 41, CYP2C9 activ 0.6, CYP2C19 activ 0.5, PTK2B oligo ant -1.5 and CYP2C19 inh 53*.
For O=C(COC(=O)C1c2ccccc2Oc2ccccc21)Nc1ccc2c(c1)OCO2 the results were CYP2C9 inh 58*, CYP2C9 activ 0.4, CYP2C19 activ 0.8, PTK2B oligo ant -0.77 and CYP2C19 inh 19.
Screening CS(=O)(=O)Nc1ccc(Cc2ccc(NS(C)(=O)=O)cc2)cc1 returned CYP2C9 inh 52*, CYP2C9 activ 0.5, CYP2C19 activ 0.7, PTK2B oligo ant 1.2 and CYP2C19 inh 26.
Screening CC(=NCCN1CCN(C(=S)Nc2ccccc2)CC1)C1=C(O)CC(C)(C)CC1=O returned CYP2C9 inh 14, CYP2C9 activ 0.9, CYP2C19 activ 0.6, PTK2B oligo ant 0.97 and CYP2C19 inh 40.
O=C(Nc1ccc(Cl)cc1)OCc1cncs1 was read as CYP2C9 inh 89*, CYP2C9 activ 0.1, CYP2C19 activ 0, PTK2B oligo ant 0.92 and CYP2C19 inh 98*.
Screening NS(=O)(=O)c1ccc(Nc2ncccc2[N+](=O)[O-])cc1 returned CYP2C9 inh 14, CYP2C9 activ 0.9, CYP2C19 activ 1.1, PTK2B oligo ant -0.77 and CYP2C19 inh -10.
For CCC1Oc2ccc(C)cc2N(CC(=O)NCc2cc(OC)ccc2OC)C1=O (stereo not drawn) the results were CYP2C9 inh 16, CYP2C9 activ 0.8, CYP2C19 activ 0.3, PTK2B oligo ant -0.36 and CYP2C19 inh 73*.
For O=C(OCn1ncc(Cl)c(Cl)c1=O)c1cccc(C(F)(F)F)c1 the results were CYP2C9 inh -80, CYP2C9 activ 1.8, CYP2C19 activ 0.3, PTK2B oligo ant -0.26 and CYP2C19 inh 66*.
CCOCCCNC(=O)c1ccc2c(c1)OCO2 was read as CYP2C9 inh -12, CYP2C9 activ 1.1, CYP2C19 activ 1.1, PTK2B oligo ant 0.23 and CYP2C19 inh -8.
`O=S(=O)(NCc1cccnc1)c1ccc(Cl)c(Cl)c1Cl` gave CYP2C9 inh -21, CYP2C9 activ 1.2, CYP2C19 activ 0.1, PTK2B oligo ant 1.2 and CYP2C19 inh 88*.
`Cc1cc(=O)oc2cc(NC(=O)C3COc4ccccc4O3)ccc12` (stereo not drawn) gave CYP2C9 inh -9, CYP2C9 activ 1.1, CYP2C19 activ 0.9, PTK2B oligo ant 0.34 and CYP2C19 inh 10.
`Cc1ccnc(NC(=O)CCC(=O)N(CC(=O)NCc2ccccc2)c2ccc3c(c2)OCO3)c1` gave PTK2B oligo ant -1.5.
For Cc1ccccc1N(CC(=O)Nc1ccc(F)cc1)S(C)(=O)=O the results were CYP2C9 inh 45, CYP2C9 activ 0.6, CYP2C19 activ 0.1, PTK2B oligo ant -0.02 and CYP2C19 inh 89*.
CCOC(=O)c1cc(-c2ccc(C)cc2)n(CC(=O)NCc2ccco2)c1C was read as CYP2C9 inh 77*, CYP2C9 activ 0.2, CYP2C19 activ 0.2 and CYP2C19 inh 83*.
For CCOc1ccc2[nH]c(=O)c(CN(Cc3ccccc3)C(=O)N3CCCC3)cc2c1 the results were CYP2C9 inh 11, CYP2C9 activ 0.9, CYP2C19 activ 0.9, PTK2B oligo ant 0.16 and CYP2C19 inh 12.
C=CCn1c(SCc2c(C)noc2C)nc2sc(C)c(C)c2c1=O was read as CYP2C9 inh 56*, CYP2C9 activ 0.4, CYP2C19 activ 0.8, PTK2B oligo ant -1.1 and CYP2C19 inh 20.
Screening COc1ccc(Cc2c(O)nc[nH]c2=O)cc1 returned CYP2C9 inh 5, CYP2C9 activ 0.9, CYP2C19 activ 1, PTK2B oligo ant -0.38 and CYP2C19 inh -1.
Screening COc1ccccc1C(=O)O/N=C(/C)c1ccc(N2C(=O)C3CCCCC3C2=O)cc1 (stereo not drawn) returned CYP2C9 inh -227, CYP2C9 activ 3.3*, CYP2C19 activ 0.5, PTK2B oligo ant -0.61 and CYP2C19 inh 54*.
